# The whole screen tested about 5,500 compounds, of which about 2,000 (36%) were called active. Another 18% or so got no clear call; they are omitted. The list shows a part of the results. Unmarked numbers belong to inactive results. No stated cut-off is given here; in the data, active means normalized growth mostly below about 0.91 (no sharp cut-off); inconclusive means no clear call, values can overlap the other calls; inactive means mostly above about 0.92.
# Assay: chemical genetic growth profiling, strain panel (AID 1159580);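 further: tested at 20 µM; growth read once vehicle control cultures reached saturation at 30 °C; 1 = growth at the plate median or of vehicle wells; lower values mean less growth of the strain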
# Details: growth OD
smiles,measurement,setting,value
C#C[C@]1(O)CCC2C3CCC4=CC(=O)CC[C@@H]4C3CC[C@@]21C (some centres undefined),normalized growth,"S. cerevisiae deletion strains, locus YJR066W, strain TOR1, hits give low values",0.909
same,normalized growth,"S. cerevisiae deletion strains, locus YKL009W, strain mrt4, hits give low values",0.954
same,normalized growth,"S. cerevisiae deletion strains, locus YKL068W, hits give low values",0.989
same,normalized growth,"S. cerevisiae deletion strains, locus YKL085W, strain MDH1 (second series), hits give low values",0.986
same,normalized growth,"S. cerevisiae deletion strains, locus YKL085W, strain MDH1, hits give low values",0.986
same,normalized growth,"S. cerevisiae deletion strains, locus YKL160W, strain elf1, hits give low values",1.01
same,normalized growth,"S. cerevisiae deletion strains, locus YKL190W, strain CNB1, hits give low values",0.977
same,normalized growth,"S. cerevisiae deletion strains, locus YKR001C, strain vps1, hits give low values",0.946
same,normalized growth,"S. cerevisiae deletion strains, locus YKR026C, strain gcn3, hits give low values",0.979
same,normalized growth,"S. cerevisiae deletion strains, locus YKR091W, strain srl3, hits give low values",0.982
same,normalized growth,"S. cerevisiae deletion strains, locus YLL001W, strain dnm1, hits give low values",0.972
same,normalized growth,"S. cerevisiae deletion strains, locus YLL026W, hits give low values",0.994
same,normalized growth,"S. cerevisiae deletion strains, locus YLL041C, strain sdh2, hits give low values",0.974
same,normalized growth,"S. cerevisiae deletion strains, locus YLR027C, strain aat2, hits give low values",0.983
same,normalized growth,"S. cerevisiae deletion strains, locus YLR039C, strain RIC1, hits give low values",0.862
same,normalized growth,"S. cerevisiae deletion strains, locus YLR058C, strain SHM2, hits give low values",0.989
same,normalized growth,"S. cerevisiae deletion strains, locus YLR102C, strain apc9, hits give low values",0.978
same,normalized growth,"S. cerevisiae deletion strains, locus YLR113W, strain HOG1, hits give low values",0.958
same,normalized growth,"S. cerevisiae deletion strains, locus YLR221C, strain rsa3, hits give low values",0.991
same,normalized growth,"S. cerevisiae deletion strains, locus YLR258W, strain gsy2, hits give low values",0.993
same,normalized growth,"S. cerevisiae deletion strains, locus YLR262C, strain YPT6 (second series), hits give low values",0.916
same,normalized growth,"S. cerevisiae deletion strains, locus YLR262C, strain YPT6, hits give low values",0.818
same,normalized growth,"S. cerevisiae deletion strains, locus YLR268W, strain sec22, hits give low values",0.94
same,normalized growth,"S. cerevisiae deletion strains, locus YLR320W, strain mms22, hits give low values",0.98
same,normalized growth,"S. cerevisiae deletion strains, locus YLR330W, strain CHS5, hits give low values",0.995
same,normalized growth,"S. cerevisiae deletion strains, locus YLR342W, strain FKS1 (second series), hits give low values",0.923
same,normalized growth,"S. cerevisiae deletion strains, locus YLR342W, strain FKS1, hits give low values",0.976
same,normalized growth,"S. cerevisiae deletion strains, locus YLR357W, strain rsc2, hits give low values",0.988
same,normalized growth,"S. cerevisiae deletion strains, locus YLR370C, strain arc18, hits give low values",0.969
same,normalized growth,"S. cerevisiae deletion strains, locus YLR371W, strain rom2, hits give low values",0.983
same,normalized growth,"S. cerevisiae deletion strains, locus YLR384C, strain iki3, hits give low values",0.982
same,normalized growth,"S. cerevisiae deletion strains, locus YLR418C, strain cdc73, hits give low values",0.915
same,normalized growth,"S. cerevisiae deletion strains, locus YML016C, strain PPZ1, hits give low values",0.991
same,normalized growth,"S. cerevisiae deletion strains, locus YML032C, strain rad52, hits give low values",0.978
same,normalized growth,"S. cerevisiae deletion strains, locus YML120C, strain ndi1, hits give low values",0.977
same,normalized growth,"S. cerevisiae deletion strains, locus YML124C, strain tub3, hits give low values",0.98
same,normalized growth,"S. cerevisiae deletion strains, locus YMR058W, strain fet3, hits give low values",0.965
same,normalized growth,"S. cerevisiae deletion strains, locus YMR078C, strain ctf18, hits give low values",0.964
same,normalized growth,"S. cerevisiae deletion strains, locus YMR125W, strain sto1, hits give low values",0.995
same,normalized growth,"S. cerevisiae deletion strains, locus YMR129W, hits give low values",0.974
same,normalized growth,"S. cerevisiae deletion strains, locus YMR205C, strain PFK2, hits give low values",0.985
same,normalized growth,"S. cerevisiae deletion strains, locus YMR223W, strain ubp8, hits give low values",0.971
same,normalized growth,"S. cerevisiae deletion strains, locus YMR231W, strain pep5, hits give low values",0.981
same,normalized growth,"S. cerevisiae deletion strains, locus YMR307W, strain GAS1, hits give low values",0.874
same,normalized growth,"S. cerevisiae deletion strains, locus YNL067W, strain RPL9B, hits give low values",0.969
same,normalized growth,"S. cerevisiae deletion strains, locus YNL071W, strain lat1, hits give low values",0.964
same,normalized growth,"S. cerevisiae deletion strains, locus YNL128W, strain TEP1, hits give low values",0.992
same,normalized growth,"S. cerevisiae deletion strains, locus YNL183C, strain NPR1, hits give low values",0.924
same,normalized growth,"S. cerevisiae deletion strains, locus YNL209W, strain ssb2, hits give low values",0.997
same,normalized growth,"S. cerevisiae deletion strains, locus YNL233W, strain BNI4, hits give low values",0.996
same,normalized growth,"S. cerevisiae deletion strains, locus YNL248C, strain rpa49, hits give low values",0.985
same,normalized growth,"S. cerevisiae deletion strains, locus YNL250W, strain rad50, hits give low values",0.981
same,normalized growth,"S. cerevisiae deletion strains, locus YNL271C, strain bni1, hits give low values",0.964
same,normalized growth,"S. cerevisiae deletion strains, locus YNL298W, strain CLA4, hits give low values",0.976
same,normalized growth,"S. cerevisiae deletion strains, locus YNL307C, strain MCK1, hits give low values",0.902 (active)
same,normalized growth,"S. cerevisiae deletion strains, locus YNL322C, strain KRE1 (second series), hits give low values",0.98
same,normalized growth,"S. cerevisiae deletion strains, locus YNR049C, strain mso1, hits give low values",0.984
same,normalized growth,"S. cerevisiae deletion strains, locus YNR052C, strain pop2, hits give low values",0.97
same,normalized growth,"S. cerevisiae deletion strains, locus YOL006C, strain TOP1, hits give low values",0.919
same,normalized growth,"S. cerevisiae deletion strains, locus YOL012C, strain htz1",1.68
same,normalized growth,"S. cerevisiae deletion strains, locus YOL147C, strain pex11, hits give low values",0.983
same,normalized growth,"S. cerevisiae deletion strains, locus YOR001W, strain rrp6, hits give low values",0.943
same,normalized growth,"S. cerevisiae deletion strains, locus YOR061W, strain CKA2, hits give low values",0.985
same,normalized growth,"S. cerevisiae deletion strains, locus YOR069W, strain VPS5, hits give low values",0.988
same,normalized growth,"S. cerevisiae deletion strains, locus YOR070C, strain gyp1, hits give low values",0.986
same,normalized growth,"S. cerevisiae deletion strains, locus YOR080W, strain dia2, hits give low values",0.994
same,normalized growth,"S. cerevisiae deletion strains, locus YOR083W, strain WHI5, hits give low values",1.03
same,normalized growth,"S. cerevisiae deletion strains, locus YOR106W, strain vam3, hits give low values",0.999
same,normalized growth,"S. cerevisiae deletion strains, locus YOR136W, strain idh2, hits give low values",0.997
same,normalized growth,"S. cerevisiae deletion strains, locus YOR144C, strain elg1, hits give low values",0.98
same,normalized growth,"S. cerevisiae deletion strains, locus YOR184W, strain ser1, hits give low values",0.848 (active)
same,normalized growth,"S. cerevisiae deletion strains, locus YOR231W, strain MKK1, hits give low values",0.984
same,normalized growth,"S. cerevisiae deletion strains, locus YOR265W, strain rbl2, hits give low values",0.983
same,normalized growth,"S. cerevisiae deletion strains, locus YOR270C, strain vph1, hits give low values",0.901
same,normalized growth,"S. cerevisiae deletion strains, locus YOR290C, strain snf2, hits give low values",0.981
same,normalized growth,"S. cerevisiae deletion strains, locus YOR316C, strain cot1, hits give low values",0.978
same,normalized growth,"S. cerevisiae deletion strains, locus YPL051W, strain arl3, hits give low values",0.986
same,normalized growth,"S. cerevisiae deletion strains, locus YPL055C, strain LGE1, hits give low values",0.997
same,normalized growth,"S. cerevisiae deletion strains, locus YPL078C, strain atp4, hits give low values",0.974
same,normalized growth,"S. cerevisiae deletion strains, locus YPL106C, strain sse1, hits give low values",1.06
same,normalized growth,"S. cerevisiae deletion strains, locus YPL240C, strain hsp82, hits give low values",0.991
same,normalized growth,"S. cerevisiae deletion strains, locus YPL241C, strain CIN2, hits give low values",0.996
same,normalized growth,"S. cerevisiae deletion strains, locus YPL256C, strain CLN2, hits give low values",0.942
same,normalized growth,"S. cerevisiae deletion strains, locus YPR119W, strain clb2, hits give low values",0.982
same,normalized growth,"S. cerevisiae deletion strains, locus YPR141C, strain kar3, hits give low values",0.982
same,normalized growth,"S. cerevisiae deletion strains, locus YPR163C, strain tif3, hits give low values",0.986
same,normalized growth,"S. cerevisiae deletion strains, locus YPR167C, strain met16, hits give low values",0.977
same,normalized growth,"S. cerevisiae deletion strains, strain wtn01, hits give low values",0.962
same,normalized growth,"S. cerevisiae strains, strain wild type, hits give low values",0.986
